Reference: PubChem BioAssay (NCI)
Compounds without any hit were thinned out: in the full panel of roughly 83,000, 20% have a hit.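 Testing used 96-well plates and a 48-hour single-concentration exposure. Example: -40 means 40% of the starting cells died.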 Unmarked numbers belong to inactive results. The source made the active and inactive calls. The calls were made as follows: active = growth percent below 10; inactive = the rest.

Key:
Test in all cases: NCI-60 one-dose screen, 48 h (100 = growth as untreated, 0 = no growth, -100 = all killed)
Conditions in all cases: 10 µM unless noted
NCI-H23 lung = system: NCI-H23 lung
NCI-H226 lung = system: NCI-H226 lung
NCI-H322M lung = system: NCI-H322M lung
HOP-62 NSCLC = system: HOP-62 NSCLC
NCI-H460 lung = system: NCI-H460 lung
HOP-92 NSCLC = system: HOP-92 NSCLC
A549/ATCC NSCLC = system: A549/ATCC NSCLC
786-0 renal = system: 786-0 renal
COLO 205 colon = system: COLO 205 colon

| SMILES | growth (NCI-H23 lung) | growth (NCI-H226 lung) | growth (NCI-H322M lung) | growth (HOP-62 NSCLC) | growth (NCI-H460 lung) | growth (HOP-92 NSCLC) | growth (A549/ATCC NSCLC) | growth (786-0 renal) | growth (COLO 205 colon) |
| --- | --- | --- | --- | --- | --- | --- | --- | --- | --- |
| CCCCCCCCCCNCCSS(=O)(=O)O | 86.2% | 102% | 76.7% | 100% | -62.7% (active) | 93.3% | 69.7% | 87.6% | 116% |
| CCCCN=C(N)c1ccc(OCCSCCOc2ccc(C(N)=NCCCC)cc2)cc1 | 40.4% | 59.2% | 69.2% | 67.7% | 30.3% | 40.1% | 19.5% | 82.5% | 7.64% (active) |
| COc1cc(/C=C/C(=O)c2c(C)n([O-])c3ccc(Cl)cc3[n+]2=O)cc(OC)c1OC | 81.7% | 80.7% | 90.5% | 110% | 64.3% | 78.6% | 71.7% | 94.4% | 86.8% |
| N[C@H](CS)C(=O)O | 102% | 105% | 83.8% | 101% | 103% | 86.4% | 99.5% | 105% | 120% |
| Cc1ccc(NC(=O)c2sc3nc4c(cc3c2N)C(=O)CCC4)cc1 | 64.9% | 83.7% | 55.8% | 114% | 29% | 48.1% | 37% | 94.5% | 23.9% |
| Cc1ccc(C2=Nc3c(ccc4c(C)c(C)c(=O)oc34)OC2)cc1 | 97.4% | 101% | 90.2% | 97.3% | 102% | 87.1% | 99.5% | 93.6% | 111% |
| CCOc1cc(CCNS(=O)(=O)c2ccc(C)cc2)c(C(C)=O)cc1OCC | 89.3% [100 µM] | 81% [100 µM] | 108% [100 µM] | 96.6% [100 µM] | 76.9% [100 µM] | -5.84% [100 µM] (active) | 74.8% [100 µM] | 74.9% [100 µM] | 95.9% [100 µM] |
| COC(=O)[C@H](Cc1cn(C)cn1)NC(=O)[C@H](C)NC(=O)Nc1cc(C(F)(F)F)cc(C(F)(F)F)c1 | -60.9% [100 µM] (active) | -33.9% [100 µM] (active) | -54.6% [100 µM] (active) | -95.3% [100 µM] (active) | -34.3% [100 µM] (active) | -95.3% [100 µM] (active) | -25% [100 µM] (active) | -80.8% [100 µM] (active) | -92% [100 µM] (active) |
| COc1cccc(N2CCN(c3cccc(C)n3)CC2)c1 | 103% | 105% | 103% | 87.7% | 117% | 79.2% | 95.6% | 99.6% | 123% |
| COc1ccc2nc(NC(=O)CN3CCn4c(nnc4C(F)(F)F)C3)sc2c1 | 91.6% | 92.2% | 98.5% | 88.1% | 99.5% | 101% | 88.4% | 96.9% | 109% |
| Cc1cc2c(cc1C)[n+](Cc1ccc3ccccc3n1)cn2Cc1ccc2ccccc2n1 | 1.58% (active) | 9.61% (active) | 36% | 4.38% (active) | 0.342% (active) | -27.3% (active) | 30.4% | 11.2% | -61.5% (active) |
| OCc1n(Cc2ccc3ccccc3c2)cc[n+]1Cc1ccc2ccccc2c1 | 67.7% | 61.6% | 78.9% | 75% | 53.1% | -2.81% (active) | 68.6% | 80.1% | 23.1% |
| CCOC(=O)c1sc(NC(=O)COc2cccc(/C=C3\Cc4ccc(Cl)cc4C3=O)c2)nc1C | 93.1% | 95.4% | 130% | 107% | 103% | 96.7% | 107% | 99.5% | 116% |
| COc1cc(/C=C/C(=O)c2c(C)n([O-])c3ccccc3[n+]2=O)cc(OC)c1OC | 54.9% | 86.5% | 49% | 105% | 20.6% | -0.517% (active) | 51.4% | 65.9% | 55.9% |
| Cc1[nH]ccc2cc3nc4ccccc4c3cc12 | 39.4% | 27.2% | 19.2% | 34.4% | 8.56% (active) | 31.9% | 14.6% | 44.7% | -5.37% (active) |
| COc1ccc(C2CC(c3ccc4c(c3)OCO4)=NN2C=O)cc1 (configuration not stated) | 100% | 87.6% | 107% | 102% | 102% | 89.2% | 95.8% | 89.5% | 115% |
| Cc1n(Cc2ccc3ccccc3c2)c2ccccc2[n+]1Cc1ccc2ccccc2c1 | -29.5% (active) | -9.12% (active) | 9.37% (active) | -62% (active) | -73.9% (active) | -68.2% (active) | 8.96% (active) | -92.8% (active) | -77.1% (active) |
| c1ccc(CN=C(NCc2ccccc2)NCc2ccccc2)cc1 | 42.4% | 51.1% | 75.6% | 78.6% | 73.4% | 48.5% | 47.3% | 73.1% | 41.3% |
| O=C1C(=O)c2c(nc3ccc(Cl)cn23)-c2ccccc21 | -45.4% (active) | -53.9% (active) | -92.1% (active) | -87.9% (active) | -100% (active) | -79.8% (active) | -80.8% (active) | -100% (active) | -100% (active) |
| O=C(O)c1ccc2cccnc2c1O | 8.65% (active) | 6.97% (active) | 12.4% | 13.6% | 6.87% (active) | -29.3% (active) | 10.4% | 7.02% (active) | -70.9% (active) |
| COc1cc(-c2nc3sc4c(c3c(=O)[nH]2)CCCCCC4)cc(OC)c1OC | 22.3% | 60.9% | 39% | 29.6% | 8.85% (active) | 42.7% | 25.8% | 40.7% | -24.2% (active) |
| O=c1[nH]c(SCc2ccccc2)nc2nc(Nc3ccc(NC(=S)Nc4ccccc4)cc3)nc(-c3ccc(O)cc3O)c12 | 97.3% | 93.2% | 121% | 102% | 103% | -2.6% (active) | 105% | 94.7% | 98.2% |
| COc1cc(/C=C\C(C)=N\Nc2ccccc2)ccc1O | 91.2% | 109% | 128% | 67.5% | 111% | 100% | 80.7% | 97.4% | 111% |
| O=C(C(=O)N1CCOCC1)c1cn(CCCn2cc(C(=O)C(=O)N3CCOCC3)c3ccccc32)c2ccccc12 | 113% | 102% | 103% | 103% | 129% | 78.8% | 104% | 104% | 105% |
| COc1cccc(-c2nc(-c3ccc(N)cc3)co2)c1 | 106% | 94.2% | 102% | 108% | 115% | 86.8% | 84.9% | 94.4% | 141% |
| COC(=O)Nc1ccc2ccc3c(NC(=O)OC)ccc4ccc1c2c43 (tested in a mixture with another compound) | 65% | 83.3% | 65% | 48.5% | 26.5% | 9.3% (active) | 41.2% | 60% | 30.8% |
| CCOC(=O)CCN(c1c(Cl)ssc1=O)C(C)C | 105% | 112% | 102% | 106% | 106% | 97% | 93.9% | 98.9% | 115% |
| COc1ccc(/C=C2/SC(=Nc3c(C)nn(-c4ccccc4)c3N)NC2=O)cc1 | 38.3% | 51.1% | 39.1% | 53% | 17.7% | 53.7% | 32.4% | 40.5% | 43.7% |
